tim10-1 inh: tim10-1 yeast growth inhibition; AID 463190; S. cerevisiae tim10-1 ts strain growth, BacTiter-Glo, 24 h; inhibition, % at 20 µM; 2.2% of 330,000 active;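 active = inhibition of at least 40%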;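 also: mutant grown at 25 °C; 0% = DMSO wells with yeast and 100% = wells holding no yeast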
Mdm2 MdmX PPI: inhibitors of human Mdm2/MdmX interaction. O15151+Q00987. SaOS-2 split-luciferase Mdm2/MdmX complementation, luminescence. inhibition, % at 8 µM. 3% of 330,000 active;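 active = inhibition of at least 50% at 8 µM in the primary screen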
TIM10 inh: growth inhibitors of TIM10 yeast strain. S. cerevisiae TIM10 strain growth, BacTiter-Glo luminescence, 24 h. inhibition, % at 10 µM. 1.4% of 330,000 active. AID 463195;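 active = inhibition of 40% or more at the single tested concentration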;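 also: wild-type TIM10 isogenic control strain grown at permissive 25 °C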
MPTP inh: permeability transition pore inhibition | isolated mouse mitochondria, Ca2+ swelling absorbance, 30 min | inhibition, % at 10 µM | 1.4% of 360,000 active | AID 602449;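 active = inhibition of 50% or more, scaled per plate between neutral and stimulator controls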;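 also: 0% = DMSO wells given calcium and 100% = 1 mM EGTA wells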
tim23-1 inh: growth inhibitors of tim23-1 mutant yeast. S. cerevisiae tim23-1 growth, BacTiter-Glo luminescence, 24 h. inhibition, % at 20 µM. 1.3% of 330,000 active;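 active = growth inhibition of the mutant yeast at or above 50%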;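 also: temperature-sensitive mutant grown at 25 °C; plate controls were DMSO-treated mutant yeast for no effect and medium wells lacking yeast for full effect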
tim10 confirm: TIM10 yeast growth inhibition, confirmed; S. cerevisiae tim10 strain growth, BacTiter-Glo luminescence, 24 h; 63% of 4,600 active; shares compounds with TIM10 inh; inhibition, % at 10 µM;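 active = inhibition of yeast growth at or above a set limit in either of two replicates at 10 µM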;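 also: this counterscreen used the strain with wild-type TIM10; 0% = yeast with DMSO and 100% = medium wells lacking yeast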
tim23-1 conf: confirmation of tim23-1 mutant yeast growth inhibitors | shares compounds with tim23-1 inh | S. cerevisiae tim23-1 growth, BacTiter-Glo luminescence, 24 h | inhibition, % at 20 µM | 83% of 4,400 active | AID 463218;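 active = inhibition above about 39% in either of two replicate wells at 20 µM, limit read from the data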;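 also: temperature-sensitive tim23-1 mutant grown at 25 °C; 0% = DMSO wells with yeast and 100% = medium wells without yeast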
* = called active by the depositor. Shown are actives, neighbours in structure and some others; about 6.3% of the full set was active somewhere.

For O=C(Cn1nnc(-c2ccc(Cl)cc2)n1)NC(=O)NC1CCCC1 the results were MPTP inh 0.
`COc1cccc(C(=O)Nc2ccccc2)c1` gave tim10-1 inh 25, Mdm2 MdmX PPI -16, TIM10 inh 44*, MPTP inh 0, tim23-1 inh 50*, tim10 confirm 27 and tim23-1 conf 58*.
For CCOc1nc(-c2ccncc2)nc2ccccc12 the results were tim10-1 inh 29, Mdm2 MdmX PPI 34, TIM10 inh 58*, MPTP inh 2, tim23-1 inh 57*, tim10 confirm 44* and tim23-1 conf 54*.
`O=C(Nc1ccc2oc(-c3ccccc3F)nc2c1)c1ccccc1F` gave tim10-1 inh 7, Mdm2 MdmX PPI -122, TIM10 inh 55*, MPTP inh -2, tim23-1 inh 61*, tim10 confirm 60* and tim23-1 conf 79*.
For O=C(O)c1cc([N+](=O)[O-])ccc1Oc1ccccc1 the results were MPTP inh -1.
Screening Cc1ccc(NC(=O)C2(C)CCN2C(=O)Cc2ccccc2)cc1C (stereo unspecified) returned MPTP inh 0.
Screening C[C@@H]1CN([C@@H](C)CO)C(=O)c2cc(NS(=O)(=O)c3cccs3)ccc2O[C@H]1CN(C)Cc1ccc(C(F)(F)F)cc1 returned tim10-1 inh 10, Mdm2 MdmX PPI 29, TIM10 inh 8, MPTP inh 0 and tim23-1 inh 7.
Screening CN1CCC(CC(C(=O)N2CCCC2)(c2ccccc2)c2ccccc2)C1 (stereo unspecified) returned MPTP inh -3.
CN=C1S/C(=C\c2cccc(Cl)c2Cl)C(=O)N1C was read as tim10-1 inh 34, Mdm2 MdmX PPI 13, TIM10 inh 27, tim23-1 inh 50* and tim23-1 conf 60*.
Cc1cccc(NC(=O)C2C(c3ccccc3)C2(Cl)Cl)c1 (stereo unspecified) was read as tim10-1 inh 11, Mdm2 MdmX PPI 4, TIM10 inh 46*, MPTP inh 15, tim23-1 inh 52*, tim10 confirm 33* and tim23-1 conf 51*.
Cc1ccc(-c2nnc(N3CCCCCC3)c3ccccc23)cc1 was read as tim10-1 inh 25, Mdm2 MdmX PPI 9, TIM10 inh 44*, MPTP inh 2, tim23-1 inh 60*, tim10 confirm 15 and tim23-1 conf 54*.
`O=C(CCl)Nc1ccccc1Sc1ccccc1` gave tim10-1 inh 19, Mdm2 MdmX PPI 13, TIM10 inh -2, MPTP inh -1 and tim23-1 inh 8.
S=c1[nH]nc(-c2ccc(Cl)cc2Cl)n1Cc1ccccc1 was read as tim10-1 inh 28, Mdm2 MdmX PPI 13, TIM10 inh 56*, MPTP inh 3, tim23-1 inh 44 and tim10 confirm 17.
`O=C1NC[C@H](CCCCN2CCN(CCc3ccccc3)C(=O)C2=O)N(Cc2ccccc2)C1=O` gave MPTP inh -2.
CC(c1ccccc1)N1CCn2c(nc3cc(NC(=O)c4cccs4)ccc32)C1 (stereo unspecified) was read as tim10-1 inh 24, Mdm2 MdmX PPI 8, TIM10 inh 44*, MPTP inh -1, tim23-1 inh 53*, tim10 confirm 32* and tim23-1 conf 64*.
For O=C(/C=C/c1ccccc1O)c1ccc(Cl)cc1 the results were tim10-1 inh 34, Mdm2 MdmX PPI -3, TIM10 inh 42*, MPTP inh 1, tim23-1 inh 56*, tim10 confirm 39* and tim23-1 conf 58*.
For O=C(c1ccc([N+](=O)[O-])o1)N1CCc2ccccc2C1 the results were tim10-1 inh 38, Mdm2 MdmX PPI 18, TIM10 inh 73*, MPTP inh 0, tim23-1 inh 59*, tim10 confirm 73* and tim23-1 conf 35.
`COc1cccc(/C=N/n2c(N)nc3ccccc32)c1OC` gave tim10-1 inh 10, Mdm2 MdmX PPI 19, TIM10 inh 44*, MPTP inh 0, tim23-1 inh 60*, tim10 confirm 45* and tim23-1 conf 38.
`COc1ccc(C(=O)Nc2ccccc2)cc1NC(=O)c1cccs1` gave tim10-1 inh 18, Mdm2 MdmX PPI -1, TIM10 inh 54*, MPTP inh -1, tim23-1 inh 51*, tim10 confirm 45* and tim23-1 conf 74*.
Screening O=S1(=O)CCN(C2CCCCCC2)CC1 returned MPTP inh 0.
CCCOC(=O)Oc1ccc2c(=O)c(Oc3cc(C)cc(C)c3)coc2c1 was read as tim10-1 inh 38, Mdm2 MdmX PPI 26, TIM10 inh 47*, MPTP inh 16, tim23-1 inh 51*, tim10 confirm 41* and tim23-1 conf 53*.
O=C(Nc1cccc2ncccc12)c1ccc2c(c1)OCCO2 was read as tim10-1 inh 1, Mdm2 MdmX PPI 4, TIM10 inh -6, MPTP inh -5 and tim23-1 inh 4.
For O=C(NCc1ccc(C(F)(F)F)cc1)c1ccc(-c2ccc(F)c(F)c2)c2ccoc12 the results were MPTP inh 2.
Screening N#Cc1ccc(C(=O)Nc2cccc3ncccc23)c(F)c1 returned tim10-1 inh 11, Mdm2 MdmX PPI 19, TIM10 inh -9, MPTP inh 14 and tim23-1 inh 4.
For COCC(=O)Nc1cc(C(=O)Nc2ccccc2)ccc1Cl the results were tim10-1 inh 31, Mdm2 MdmX PPI 22, TIM10 inh 42*, tim23-1 inh 54*, tim10 confirm 47* and tim23-1 conf 71*.
COc1ccc(/C=C(\C#N)C(=O)OCC(=O)NCc2ccccc2OC)cc1 was read as tim10-1 inh 2, Mdm2 MdmX PPI -21, TIM10 inh -9, MPTP inh -1 and tim23-1 inh 1.
`Cc1ccc(Cc2c(-c3cccc(Br)c3)nc3cc(C)c(Br)c(C)n23)cc1` gave MPTP inh 1.
For CCn1c(C)c(C)c2cc(C(=O)Nc3cccc(Cl)c3)ccc21 the results were tim10-1 inh 20, Mdm2 MdmX PPI 14, TIM10 inh 41*, MPTP inh -3, tim23-1 inh 52*, tim10 confirm 51* and tim23-1 conf 57*.
`CC(C)Sc1nc(-c2cccs2)nc2cc(Cl)ccc12` gave MPTP inh 5.
CC(C)CCN1C(=O)c2ccc(C(=O)Nc3cc(C(=O)O)cc(C(=O)O)c3)cc2C1=O was read as tim10-1 inh -4, Mdm2 MdmX PPI 19, TIM10 inh -3, MPTP inh 0 and tim23-1 inh -1.

High-throughput results: PubChem BioAssay, Sanford-Burnham Center for Chemical Genomics
